The OligoGym collection

molecular target: KCNRG; test: pooled miR-30 sensor sort-seq; sequence = guide strand; details: shRNA
Further: reference of the scale not given here.

Row | Sequence | sensor-assay potency score (higher = more potent)
1 | TTTTATAGAAACATACCTGACT | -0.489
2 | TTGTCTTCAGAAGATACTGTTC | -0.478
3 | TTCTAGTGCTGACCAAATGAAA | -1.49
4 | TTTGTCTTCAGAAGATACTGTT | -0.101
5 | TTTTGTCTTCAGAAGATACTGT | 0.229
6 | TAGAAACATACCTGACTCCAGT | -0.214
7 | TTTTGGTGTTTCATTCGTGATG | -1.02
8 | TTCGTGATGAGCACTTCAGGGC | 0.363
9 | TCTGGTATGATGATAGTCTCTG | 0.569
10 | TACTGTTCTAGTGCTGACCAAA | -1.23

molecular target: KCNS2; test: as above; details: shRNA

Row | Sequence | sensor-assay potency score (higher = more potent)
11 | TACTCCTTACACCATAACCATA | -1.82
12 | TTCTTTGTAGCTGTATTTCAAA | -1
13 | TTAAACTGAGTTCACTTGGTGA | -0.682
14 | TCGAAGTAGAACTCCCGCTGGA | -0.212
15 | TTTAAACTGAGTTCACTTGGTG | 0.664
16 | TTACACCATAACCATAAGGTGC | -1.42
17 | TAGGGCATTCTTGAAGAACTTG | -0.408
18 | TGCTCCACGATTTCGAACCTAG | -0.681
19 | TTTATGGGCATAATAGTCCCTT | -0.514
20 | TAGTCCCTTAAATTGACCGAAG | -1.33
21 | TAGAAATGCAGCACGTAGGGGA | 0.48
22 | TAGAATAGCGTACACGATGGAC | -0.475

molecular target: KCTD3; test: as above; details: shRNA

Row | Sequence | sensor-assay potency score (higher = more potent)
23 | AGGAACAACATCTTGAACCTGC | -0.641
24 | TTTAAATTTACAATTACCCTAT | 0.0082
25 | TTATCTTTCATTCGCAAGGGGA | -0.381
26 | TGTAGTACAGTCAACAGCCTGG | 0.267
27 | TAGTTATAGGAACAACATCTTG | -1.48
28 | TATCAATAAATATAGCACCAGT | -0.952
29 | TTGAGTAGCTCTTCTTCGGTTG | -0.328
30 | TGATTCTGTAACACACAGCAAA | -1.06
31 | TTGTAGTACAGTCAACAGCCTG | -1.16
32 | TTGCATTTAAAGCTACTCGTTC | -0.407
33 | TTTGAGTAGCTCTTCTTCGGTT | -0.151

molecular target: KDELR1; test: as above; details: shRNA

Row | Sequence | sensor-assay potency score (higher = more potent)
34 | TTGCTCACCATGAACAGCTGCG | -0.0886
35 | TCGTAAGTAGCTTTGAACTTGC | -0.201
36 | TAGACCACCTTCATACACGTGT | 0.283
37 | TAAGTAGCTTTGAACTTGCTAT | -0.0372
38 | TAGGACTTTGGTGATATAGAGG | -1.32
39 | ATCGTAAGTAGCTTTGAACTTG | -0.446
40 | TAGAGTGAGATGTAGTTGGTGA | 0.498
